From PubChem BioAssay
OvCa metastasis – ovarian cancer metastasis inhibition, 3D TME model; Potency, µM (highest dose often 45.8 µM), without a hit: at the highest dose activity change, negative = inhibition, actives largely listed as inhibitors; 46,000 tested, 0.1% active; SKOV3ip1-GFP adhesion/invasion on 3D omental model, fluorescence; AID 1963576;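 also: potency is read from the fitted curve at half-maximal effect; plate controls were DMSO wells for no effect and tomatine positive control wells for full effect; nearly all actives have a fitted effect of over 65% in size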
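A 3D layer of primary human omental fibroblasts, mesothelial cells, fibronectin and collagen I, grown 48 hr, received SKOV3ip1-GFP cells in serum-free medium plus compounds at 0.36-46 umol/L. After 2 hr RT and 16 hr 37 C, fixed adherent GFP cells were counted; normalized to DMSO and tomatine.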
PMP22 txn – PMP22 gene transcription modulation | S16 Pmp22-F2sN Schwann cells, FLuc/NLuc coincidence luminescence, 24 h | Potency, µM (doses to about 57.5 µM), for inactives: at the highest dose activity change, negative = inhibition, usual class: inhibitors | 43,000 tested, 2% active; active = clear falling dose curves in both reporters; inconclusive = both reporters move, but less clearly or upward; inactive = either reporter flat; the % is the NLuc reporter signal; also: potency is read from the fitted curve at half-maximal effect; % is scaled to controls: 0 for no effect and ±100 for the full control effect
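Schwann cells carrying the coincidence reporter were exposed to library compounds for 24 h at 37C, then lysed and read for FLuc and, after quenching, NLuc luminescence on a CCD imager.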
S16 F2sN tox – cytotoxicity in S16 Pmp22-F2sN Schwann cells; S16 Pmp22-F2sN Schwann cells (luciferase reporters placed in the Pmp22 gene) viability, CellTiter-Glo, 24 h; Potency, µM (highest dose often 57.5 µM), for the others: at the top dose activity change, negative = cytotoxicity, most hits filed as cytotoxic; 43,000 tested, 0.48% active; AID 1508642; also: potency is read from the fitted curve at half-maximal effect; % is scaled to controls: 0 for no effect and ±100 for the full control effect; nearly all actives have a fitted effect of over 65% in size
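CellTiter-Glo counter-screen, qHTS, 1536-well. Cells: S16(c9) Pmp22-F2sN, 500-1,000/well in DMEM + 10% FBS. Cpd 23 nL pin transfer, 24 h, 37C/5% CO2. Read: luminescence, CCD imager.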
mTORC1 inh – reduces mTORC1 signaling in Tsc2 and p53 null MEF cells; Potency, µM (top dose mostly 38.3 µM), for inactives: at the highest dose activity change, negative = inhibition, most hits filed as inhibitors; AID 493208; 44,000 tested, 0.78% active; Tsc2-/- p53-/- MEF, phospho-rpS6 immunofluorescence/PI, 24 h;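 also: potency is read from the fitted curve at half-maximal effect; plate controls were DMSO for no effect and rapamycin for full effect; nearly all actives have a fitted effect of over 50% in size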
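Plate MEFs (Tsc2-/-, p53-/-, empty vector) in DMEM/10% FBS; after 24 h add compound, incubate 24 h at 37 degree Celsius; fix in PFA/TX-100, block, stain phospho-rpS6 and 10 uM PI; scan at 488 nm; report % positive cells.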
p53null 32C kill – p53 null cell cytotoxicity, permissive temperature; 55,000 tested, 0.62% active; Potency, µM (doses to about 46.1 µM), inactives show top-dose activity change, negative = cytotoxicity, hits mostly cytotoxic; H1299-neo p53 null cells, ATP luminescence, 24 h, 32C;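 also: potency is read from the fitted curve at half-maximal effect; 0% = DMSO only and -100% = full killing by 100 µM tamoxifen; nearly all actives have a fitted effect of over 55% in size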
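Cells lacking p53 (H1299-neo) are plated at 600 per well and allowed to settle overnight at 37C. Test compounds (up to 46 uM) are added and held 24 hours at 32C, then ATP is quantified by luminescence.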
p53null 39C kill – selectivity test: cytotoxicity in p53 null cells, nonpermissive temperature. Potency, µM (series often up to 46.1 µM), inactives show at the highest dose activity, negative = cell killing, hits mostly cytotoxic. 55,000 tested, 0.97% active. H1299 p53-null (neo) cells, 39C, ATPlite viability, 24 h;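 also: potency is read from the fitted curve at half-maximal effect; 0% = DMSO only and -100% = full killing by 100 µM tamoxifen; nearly all actives have a fitted effect of over 50% in size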
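Following overnight plating at 37C (600 cells/well), H1299-neo or H1299-p53A138V cells are dosed up to 46 uM. Incubation lasts 24 hr at 39C before ATP detection.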
NLuc sat counter – counter-screen for PMP22 expression modulators: NanoLuc inhibition, saturating substrate; Potency, µM (top dose mostly 57.5 µM), inactives show at the top dose activity change, negative = inhibition, usual class: inhibitors; shares compounds with PMP22 txn; 690 tested, 4% active; Secreted NLuc enzyme (filtered S16 cell medium), Nano-Glo luminescence; also: potency is read from the fitted curve at half-maximal effect; % is scaled to controls: 0 for no effect and ±100 for the full control effect
NLuc Km counter – counter-screen for PMP22 expression modulators: NanoLuc inhibition at Km; shares compounds with PMP22 txn; secreted NLuc enzyme, coelenterazine luminescence, Km conditions; Potency, µM (series often up to 57.5 µM), inactives show top-dose activity change, negative = inhibition, hits mostly inhibitors; 690 tested, 5% active; AID 1508639; also: potency is read from the fitted curve at half-maximal effect; % is scaled to controls: 0 for no effect and ±100 for the full control effect
FLuc ctr PMP22 – counter-screen for PMP22 expression modulators: firefly luciferase inhibition; shares compounds with PMP22 txn; purified P. pyralis FLuc, luminescence, 10 min; Potency, µM (series often up to 57.5 µM), for inactives: at the top dose activity, negative = inhibition, usual class: inhibitors; 690 tested, under 10 active; also: % of control where 0% means no effect
Target sequence (P08659 whole entry, looked up): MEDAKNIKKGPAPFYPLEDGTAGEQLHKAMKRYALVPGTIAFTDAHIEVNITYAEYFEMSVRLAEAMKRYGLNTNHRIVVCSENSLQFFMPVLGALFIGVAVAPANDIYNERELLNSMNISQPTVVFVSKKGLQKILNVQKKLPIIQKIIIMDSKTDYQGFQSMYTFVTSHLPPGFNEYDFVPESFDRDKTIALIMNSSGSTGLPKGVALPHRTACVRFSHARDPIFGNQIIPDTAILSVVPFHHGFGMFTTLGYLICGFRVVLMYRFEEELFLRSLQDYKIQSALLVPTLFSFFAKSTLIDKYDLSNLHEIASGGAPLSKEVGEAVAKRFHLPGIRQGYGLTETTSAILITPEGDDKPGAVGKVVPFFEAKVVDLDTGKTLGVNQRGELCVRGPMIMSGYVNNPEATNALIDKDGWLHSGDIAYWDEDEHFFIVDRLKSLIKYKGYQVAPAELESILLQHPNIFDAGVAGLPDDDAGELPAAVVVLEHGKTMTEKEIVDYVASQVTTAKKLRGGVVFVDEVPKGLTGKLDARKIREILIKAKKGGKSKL
S16 viab conf – S16 Schwann cell cytotoxicity, confirmatory. 690 tested, 7% active. Potency, µM (series often up to 57.5 µM), for inactives: at the top dose activity change, negative = viability loss, actives largely listed as cytotoxic. shares compounds with PMP22 txn. S16 Schwann cells viability, CellTiter-Glo ATP luminescence, 24 h. AID 1508641; also: potency is read from the fitted curve at half-maximal effect; % is scaled to controls: 0 for no effect and ±100 for the full control effect
PMP22 txn cnf – PMP22 transcription modulation, confirmatory; shares compounds with PMP22 txn; S16 Schwann cells Pmp22-F2sN, dual luciferase, 24 h; Potency, µM (top dose mostly 57.5 µM), without a hit: at the top dose activity change, negative = inhibition, hits mostly inhibitors; 690 tested, 22% active; active = clear falling dose curves in both reporters; inconclusive = both reporters move, but less clearly or upward; inactive = either reporter flat; the % is the FLuc reporter signal; also: potency is read from the fitted curve at half-maximal effect
* hit, by the source's call; i = inactive; ? = inconclusive; . = not tested or not shown. The list is not random: actives were taken first. Their share in the collection is about 3.1%. Unless noted, calls follow the shape of the dose curve; as a rule, active = well fitted curve in the direction sought with a large enough effect; inconclusive = small, poorly fitted or top-dose-only effect, or another doubt; inactive = no such curve, though single readings can be large; an effect the other way counts as inactive or inconclusive.

SMILES	OvCa metastasis	PMP22 txn	S16 F2sN tox	mTORC1 inh	p53null 32C kill	p53null 39C kill	NLuc sat counter	NLuc Km counter	FLuc ctr PMP22	S16 viab conf	PMP22 txn cnf
COc1ccc(N2CCN(c3ncnc4c3cnn4C)CC2)cc1	1%	?	-19%	8%	5%	2%	.	.	.	.	.
CCN(c1ccc(C)cc1)S(=O)(=O)c1nnc(NC(=O)c2cccs2)s1	i	-30%	-3%	-1%	8%	?	.	.	.	.	.
Cc1ccccc1-n1c(Cn2nc(-c3cccc(O)c3)c3c(N)ncnc32)nc2cccc(C)c2c1=O	6%	.	.	.	.	.	.	.	.	.	.
O=C(CSc1nc2c(sc3ccccc32)c(=O)n1CCCC(=O)NC1CCCC1)Nc1ccc(F)cc1	i	?	?	-1%	-8%	-4%	-13%	12%	-15%	-31%	11µM*
C=CC[C@@H]1C=C(C)C[C@H](C)C[C@H](OC)[C@H]2O[C@@](O)(C(=O)C(=O)N3CCCC[C@H]3C(=O)O[C@H](C(C)=C[C@@H]3CC[C@H](O)[C@H](OC)C3)[C@@H](C)[C@@H](O)CC1=O)[C@@H](C)C[C@@H]2OC	0%	.	.	.	.	.	.	.	.	.	.
COc1cc(C(C)C)c(Oc2cnc(NC(CO)CO)nc2N)cc1I	-8%	.	.	.	.	.	.	.	.	.	.
CCOc1ccc(C(=O)Nc2ccc(C(=O)OCc3cc(=O)n4c(C)csc4n3)cc2)cc1	i	?	-23%	4%	?	13µM*	.	.	.	.	.
CCOC(=O)N1CCN(Cc2nc3cc(NC(=O)c4ccccc4[N+](=O)[O-])ccc3n2C(C)C)CC1	?	11µM*	?	1%	-8%	-4%	?	-4%	-5%	7%	-22%
COc1ccc(CNC(=O)c2cc(-c3ccc(Br)s3)nc3ccccc23)cc1	i	?	-4%	-7%	8%	?	.	.	.	.	.
CCCNC(=O)c1ccc2c(c1)N=C(C)c1c(C)ccc(C)c1S2	-6%	0.39µM*	3%	?	3%	?	-6%	?	0%	16%	?
CCN1C(=O)c2ccccc2Sc2ccc(NC(=O)Nc3ccc(C(C)=O)cc3)cc21	8%	-13%	?	0%	-2%	-5%	.	.	.	.	.
O=C(Nc1ccccc1-c1cn2c(CN3CCNCC3)csc2n1)c1cnc2ccccc2n1	-15%	.	.	.	.	.	.	.	.	.	.
CCOCCCn1c(=N)c(C(=O)NC2CCCC2)cc2c(=O)n3cccc(C)c3nc21	17%	?	-3%	-6%	3%	-7%	-5%	1%	0%	24%	?
CCOC(=O)c1c(C)oc2nc(C)nc(NCCc3ccc(OCC)cc3)c12	-23%	14µM*	-27%	6%	-4%	10%	?	?	-10%	-11%	?
CCOc1ccc(OCC)c(NC(=O)c2nnn(Cc3cc(Br)ccc3OC)c2N)c1	i	-16%	15%	4%	-7%	-28%	.	.	.	.	.
CC(=O)OCC#CCSc1nnc(-c2cccc(Br)c2)o1	-7%	9.2µM*	10%	3%	-6%	-3%	?	?	-12%	?	?
CCOc1ccc(OCC)c(NC(=O)c2nnn(CC(=O)Nc3cc(Cl)ccc3OC)c2N)c1	?	11µM*	14%	-17%	-16%	-7%	-4%	7%	7%	?	14µM*
O=C(NC[C@H](O)CO)c1ccncc1Nc1ccc(I)cc1F	18%	.	.	.	.	.	.	.	.	.	.
COc1ccc(NC(=O)C2CCCN(c3nnc(C)c4c(C)n(-c5ccccc5)nc34)C2)cc1Cl (configuration not stated)	?	20µM*	?	?	?	?	-9%	-1%	28%	43µM*	?
Cc1ccc2nc(NC(=O)CSc3nc4c(c(=O)n3-c3ccccc3)SCC4)sc2c1	-5%	.	.	.	.	.	.	.	.	.	.
Cc1ccc(C(=O)CSc2nc3cc(C(=O)NC4CCCC4)ccc3c(=O)n2CC2CCCO2)cc1 (configuration not stated)	i	24%	?	6%	-14%	-11%	.	.	.	.	.
CNc1oc(-c2ccc(COc3ccc(C)cc3)o2)nc1C#N	7%	-50%	-4%	-1%	6%	?	.	.	.	.	.
COc1cc(OC)c(OC)cc1CN1CCc2nc(N3CCN(c4ccccc4F)CC3)ncc2C1	-1%	?	-10%	0%	1%	3%	-9%	3%	-2%	-1%	?
Cc1ccccc1CNC(=O)C(=O)NCC(c1cccs1)S(=O)(=O)c1ccc(Cl)cc1 (configuration not stated)	8%	15µM*	0%	2%	3%	4%	-14%	-17%	4%	10%	-24%
Fc1ccc(N2CCN(c3ncnc4c3nc3n4CCCCC3)CC2)cc1	i	?	1%	4%	-5%	-9%	.	.	.	.	.
SMILES	OvCa metastasis	PMP22 txn	S16 F2sN tox	mTORC1 inh	p53null 32C kill	p53null 39C kill	NLuc sat counter	NLuc Km counter	FLuc ctr PMP22	S16 viab conf	PMP22 txn cnf
COc1ccc(NC(=O)c2c(NCc3ccc(C)o3)sc3c2CCCCC3)c(OC)c1	-10%	14µM*	-25%	?	25%	25%	?	?	-23%	7%	?
CCC(=O)N1CCc2cc(Br)cc(S(=O)(=O)N3CCCC(C(=O)NCc4cccc(OC)c4)C3)c21 (configuration not stated)	11%	14µM*	18%	-3%	5%	-14%	-17%	5%	7%	-21%	-41%
CCC(CC)[C@H](NC(C)=O)[C@@H]1[C@H](O)[C@@H](C(=O)O)C[C@@H]1N=C(N)N	-21%	.	.	.	.	.	.	.	.	.	.
CCOC(=O)c1cc2c(=O)n3ccccc3nc2n(Cc2ccco2)c1=NC(=O)c1ccc(C(C)(C)C)cc1	i	?	-18%	16%	6%	-19%	.	.	.	.	.
COc1cc(C(=O)NCC(c2ccco2)S(=O)(=O)c2cccs2)cc(OC)c1OC (configuration not stated)	-18%	-6%	?	1%	7%	8%	.	.	.	.	.
CCCCN(Cc1cc2ccccc2[nH]c1=O)C(=O)c1cccc(Cl)c1	-9%	20µM*	0%	4%	7%	-20%	?	?	3%	?	-12%
CCn1c(=O)c2cc(C(=O)NCCCN3CCN(C)CC3)sc2c2ccccc21	-8%	11µM*	12%	1%	3%	-7%	-7%	-5%	4%	22%	-26%
